In the library only some 5.4% were active in any assay of this set; here they are far more common.
Sm TGR block: inhibitors of Schistosoma mansoni thioredoxin glutathione reductase | Potency, µM (highest dose often 114 µM), for inactives: at the top dose activity change, negative = inhibition, usual class: inhibitors | purified TGR, DTNB reduction, TNB absorbance 405 nm | 360,000 compounds, 3% hits | AID 485364; active = well fitted inhibition curve with a large enough effect; inconclusive = small, poorly fitted or top-dose-only effect; inactive = no such curve, though single readings can be large or run the other way; also: nearly all actives have a fitted effect of over 60% in size
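First, TGR (20 nM dispensed) and NADPH were mixed with compound. Second, a 15 min room-temperature incubation followed. Third, further NADPH and then DTNB were added to start the reaction. Finally, TNB absorbance was monitored kinetically.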
Vaccinia Venus: vaccinia inhibition (Venus reporter); Vaccinia virus Venus reporter expression, fluorescence; Potency, µM (highest dose often 36.5 µM), without a hit: top-dose activity change, negative = inhibition, hits mostly inhibitors; 330,000 compounds, 0.46% hits; calls by dose curve; tested in A549 cells; also: nearly all actives have a fitted effect of over 30% in size
VACV mCherry inh: inhibitors of vaccinia virus infection (mCherry reporter signal); Vaccinia virus mCherry reporter infection, fluorescence; AID 720579; Potency, µM (titrated, usually from 36.5 µM), inactives show top-dose activity change, negative = inhibition, actives largely listed as inhibitors; 310,000 compounds, 0.63% hits; calls by dose curve; tested in A549 cells; also: nearly all actives have a fitted effect of over 35% in size
FMDV inh: antivirals against foot and mouth disease virus. 410,000 compounds, 1.2% hits. FMDV antiviral cell-based qHTS. Potency, µM (series often up to 57.9 µM), without a hit: at the highest dose activity change, negative = inhibition, usual class: inhibitors; calls by dose curve; tested in HEK293T cells; also: read-out not given here; nearly all actives have a fitted effect of over 45% in size
Lassa entry inh: Lassa virus entry inhibition; Lassa virus pseudotype entry inhibition, cell reporter; 300,000 compounds, 1.2% hits; AID 540256; Potency, µM (series often up to 37.9 µM), without a hit: at the top dose activity change, negative = inhibition, hits mostly inhibitors; calls by dose curve; tested in HEK293 cells; also: nearly all actives have a fitted effect of over 50% in size
MARV entry inh: Marburg virus entry inhibition. Marburg virus pseudotyped entry inhibition, cell reporter. Potency, µM (top dose mostly 37.8 µM), for inactives: at the highest dose activity change, negative = inhibition, actives largely listed as inhibitors. 300,000 compounds, 1.8% hits. AID 540276; calls by dose curve; tested in HEK293 cells
* hit, by the source's call; ! = not confirmed by another sample; [ ] = remark or other dose. % is scaled to controls: 0 for no effect and ±100 for the full control effect; potency is read from the fitted curve at half-maximal effect.

For NS(=O)(=O)c1ccc(Oc2ccc(S(N)(=O)=O)cc2)cc1 the results were Sm TGR block 1.0%, Vaccinia Venus -12.1%, VACV mCherry inh -5.3%, FMDV inh -6.7%, Lassa entry inh 0.4%[46.1 µM] and MARV entry inh -6.5%[46.1 µM].
Screening CN1C2CCC1/C(=C\c1ccc(F)cc1)C(=O)/C2=C/c1ccc(F)cc1 returned Sm TGR block -11.0%, Vaccinia Venus -4.0%, VACV mCherry inh -11.6%, FMDV inh -4.6%, Lassa entry inh -26.9% and MARV entry inh inconclusive.
For COc1ccc(C(=O)Cn2c(C(=O)/C=C/c3ccccc3)nc3ccccc32)cc1 the results were Sm TGR block 4.3%, FMDV inh 8.91µM*, Lassa entry inh inconclusive and MARV entry inh inconclusive.
For COC(=O)Cc1c(C)c2ccc(OCC(=O)N3CCCC3)c(C)c2oc1=O the results were Sm TGR block -0.5%, Vaccinia Venus -18.4%, VACV mCherry inh -5.5%, FMDV inh -22.0%, Lassa entry inh 13.4% and MARV entry inh -21.0%.
COC(=O)CN1C(=O)[C@H]2[C@@H](c3ccc(C)o3)N3C(=O)CN(Cc4ccccc4)C(=O)[C@@]3(C)[C@H]2C1=O was read as Sm TGR block 22.4µM*, Vaccinia Venus 2.7%, VACV mCherry inh inactive and FMDV inh -4.8%.
`COc1cccc(-c2sc3ccccc3c2-c2ccc(OCCN3CCCC3)cc2)c1` gave Vaccinia Venus 12.6µM*, VACV mCherry inh inconclusive and FMDV inh inconclusive.
COc1ccccc1NC(=O)Cn1c(=O)n(-c2cccc(C(C)=O)c2)c(=O)c2c3c(sc21)CN(C(C)=O)CC3 was read as Sm TGR block 8.0%, Vaccinia Venus 10.6%, VACV mCherry inh -12.7%, FMDV inh inconclusive and MARV entry inh 3.1%[46.1 µM].
For CC(=O)c1c(C)[nH]c(C(=O)OCC(=O)Nc2ccc(Cl)cc2[N+](=O)[O-])c1C the results were Sm TGR block 1.4%, Vaccinia Venus -14.5%, VACV mCherry inh -24.9%, FMDV inh inconclusive, Lassa entry inh -15.2% and MARV entry inh 6.31µM*.
O=Cc1cc2ccccc2nc1SCc1ccc(Cl)cc1 was read as Sm TGR block -20.6%, Vaccinia Venus 0.0%, VACV mCherry inh inconclusive, FMDV inh -21.4%, Lassa entry inh 10µM* and MARV entry inh inconclusive.
`Cc1c(/C(O)=C2\C(=O)C(=O)N(CCN3CCOCC3)[C@H]2c2cccnc2)cnn1-c1ccccc1` gave MARV entry inh 0.0%.
Cc1nc2ccccn2c1C(=O)NNC(=S)Nc1ccc(Cl)cc1 was read as Sm TGR block -9.1%, Vaccinia Venus -11.1%, VACV mCherry inh -19.0%, FMDV inh -17.6%, Lassa entry inh -3.9% and MARV entry inh -18.2%.
`O=C(Nc1ccc(S(=O)(=O)N2CCOCC2)cc1)c1ccc(CN2CCc3ccccc3C2)cc1` gave Sm TGR block 3.2%, Vaccinia Venus inconclusive, FMDV inh inconclusive, Lassa entry inh 10µM* and MARV entry inh 2.51µM*.
`CN1c2ccccc2C(C)(C)[C@]12C=Cc1cc(O)ccc1O2` gave Sm TGR block -30.2%, Vaccinia Venus 65.0%, FMDV inh inconclusive, Lassa entry inh -15.9% and MARV entry inh inconclusive.
For CCCCN(C)c1c(C)nc2ccc(C(=O)N3CCN(C(C)=O)CC3)cn12 the results were Vaccinia Venus -6.3%, VACV mCherry inh 8.9% and FMDV inh -10.2%.
`C[C@@H]1CC[C@]2(C(=O)O[C@@H]3O[C@H](CO)[C@@H](O)[C@H](O)[C@H]3O)CC[C@]3(C)C(=CCC4[C@@]5(C)CC[C@H](O[C@@H]6OC[C@H](O)[C@H](O[C@@H]7O[C@H](CO)[C@@H](O)[C@H](O)[C@H]7O)[C@H]6O)C(C)(C)C5CC[C@]43C)C2[C@]1(C)O` (some centres not stated) gave Vaccinia Venus -4.4%, VACV mCherry inh inactive and FMDV inh 4.3%.
Screening COc1ccccc1C1CN(CC(=O)NCC2OCCc3ccccc32)Cc2ccccc2O1 (configuration not stated) returned Vaccinia Venus -3.9%, VACV mCherry inh -14.4% and FMDV inh -5.9%.
For Oc1ccc(NCc2ccccc2OCc2ccccc2F)cc1 the results were Sm TGR block 20µM*, Vaccinia Venus 6.8%, VACV mCherry inh -1.6%, FMDV inh inconclusive, Lassa entry inh inconclusive and MARV entry inh -3.3%[46.1 µM].
For CCOc1ccc2c(c1)c(C(C)=O)c(C)n2Cc1ccco1 the results were Sm TGR block 10µM*, Vaccinia Venus -10.3%, VACV mCherry inh -12.7%, FMDV inh -21.4%, Lassa entry inh -10.7%[46.1 µM] and MARV entry inh -14.0%[46.1 µM].
Screening CCc1ccc(CNC(=O)c2ccc(NC(=O)N3CCCCc4ccccc43)cc2)cc1 returned Sm TGR block 4.2%, Vaccinia Venus -26.2%, VACV mCherry inh -15.1%, FMDV inh -12.2% and Lassa entry inh -9.0%[46.1 µM].
Screening Cc1cccc(NCCC(=O)c2ccc(Br)cc2)c1 returned Sm TGR block 5.62µM*, Vaccinia Venus -22.6%, VACV mCherry inh -10.8%, Lassa entry inh 5.4% and MARV entry inh 12.2%.
Screening Cc1ccc2nc(-c3ccccn3)c(NC3CCCC3)n2c1 returned Sm TGR block -27.4%, Vaccinia Venus -28.2%, VACV mCherry inh 12.6µM*, FMDV inh -6.0%, Lassa entry inh inconclusive and MARV entry inh inconclusive.
`CCOC(=O)/C=C/S(=O)(=O)c1ccc(NC(C)=O)cc1` gave Sm TGR block 0.316µM*, FMDV inh inconclusive, Lassa entry inh -27.3% and MARV entry inh -27.6%.
`Cc1ccc(S(=O)(=O)c2nc(-c3ccccc3)oc2N2CCCCCC2)cc1` gave Sm TGR block -20.7%, Vaccinia Venus -1.2%, VACV mCherry inh -13.7%, FMDV inh 44.0%, Lassa entry inh inconclusive and MARV entry inh inconclusive.
For COc1cccc(-c2sc3ccccc3c2-c2ccc(OCCN3CCCCC3)cc2)c1 the results were Vaccinia Venus -15.3%, VACV mCherry inh inactive and FMDV inh inconclusive.
`CCOC(=O)CCCCC(=O)c1[nH]c(=O)[nH]c1CSc1nc2ccccc2[nH]1` gave Sm TGR block 3.16µM*, Vaccinia Venus -21.9%, VACV mCherry inh -2.7%, Lassa entry inh 14.3% and MARV entry inh 19.1%.
Screening COc1cc(-c2noc(C)c2C#CCO)cc(OC)c1OC returned Sm TGR block 31.6µM*, Vaccinia Venus -17.1%, VACV mCherry inh -15.4% and FMDV inh -4.8%.
For CCOC(=O)c1ccc(NC(=O)C2(c3ccc(OC)cc3)CCCC2)cc1 the results were Sm TGR block 4.6%, Vaccinia Venus -19.9%, FMDV inh inconclusive, Lassa entry inh 11.2µM* and MARV entry inh inconclusive.
Screening O=C(O)c1ccc2c(c1)C(=O)N([C@H](Cc1ccc(O)c(O)c1)C(=O)O)C2=O returned Sm TGR block 12.6µM*.

Source: PubChem BioAssay
